Screening data from PubChem.
An excerpt weighted towards active compounds, which were near 2.4% of everything screened.
GLS inh: glutaminase GLS (human) inhibition. O94925. GLS enzymatic activity, qHTS titration. Potency, µM (highest dose often 45.5 µM), for the others: at the highest dose activity change, negative = inhibition, most hits filed as inhibitors. 410,000 tested, 0.21% active. AID 624170; also: % is scaled to controls: 0 for no effect and ±100 for the full control effect
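hKGA; 45 mM KH2PO4 pH 8.2 + 0.02% Tween-20; cpd via pin tool; 1 mM Gln soln; GluOx/HRP/Amplex Red; RT 30 min; fluor. t0 & final.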
POLI inh: inhibitors of human DNA polymerase iota | 390,000 tested, 1% active | Pol iota fluorescent replication assay, 10 min | Potency, µM (doses to about 115 µM), for inactives: at the top dose activity, negative = inhibition, hits mostly inhibitors | AID 588590
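Fluorescent replication assay read twice, at 0 min and 10 min after adding 50 nM (final) substrate. Enzyme (10 nM) and compounds were first incubated 15 min at room temperature; enzyme-free buffer wells were negative controls.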
Pol kappa inh-1: blocks human DNA polymerase kappa activity; AID 588579; Potency, µM (top dose mostly 107 µM), for the others: top-dose activity, negative = inhibition, hits mostly inhibitors; Q9UBT6; 400,000 tested, 0.53% active; purified Pol kappa, fluorescent DNA synthesis assay, 10 min; also: % is scaled to controls: 0 for no effect and ±100 for the full control effect
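Fluorescent qHTS in 1536-well format: enzyme (10 nM) and compound sat 15 min at room temperature before 50 nM substrate (final) was added. Signal taken at 0 and 10 min; no-enzyme buffer wells were negative controls.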
APEX1 inh: APE1 (human) endonuclease inhibition | P27695 | recombinant APE1, TAMRA/BHQ-2 abasic DNA cleavage fluorescence | Potency, µM (top dose mostly 65.8 µM), for inactives: top-dose activity change, negative = inhibition, most hits filed as inhibitors | 350,000 tested, 0.35% active | AID 2517;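 also: plate controls were vehicle for no effect and reference inhibitor for full effect; nearly all actives have a fitted effect of over 55% in size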
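Endonuclease cleavage of a quenched abasic-site DNA duplex (50 nM) by APE1 (0.75 nM) was tracked by TAMRA dequenching. Compounds were preincubated with enzyme 15 min at room temperature; data normalized to buffer-only and DMSO wells plus NSC13755 control.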
Pol beta inh: blocks human DNA polymerase beta activity | Pol beta primer extension/strand displacement, fluorescence kinetic | P06746 | Potency, µM (highest dose often 114 µM), for the others: at the highest dose activity change, negative = inhibition, actives largely listed as inhibitors | 340,000 tested, 1.3% active; also: % is scaled to controls: 0 for no effect and ±100 for the full control effect
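Kinetic readout of DNA synthesis with strand displacement by Pol beta. Compound and 10 nM enzyme sit 15 min at room temperature; 50 nM substrate starts the reaction, read immediately and at 10 min.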
Pol eta inh-1: blocks human DNA polymerase eta activity | 390,000 tested, 1.2% active | Potency, µM (series often up to 114 µM), for inactives: top-dose activity change, negative = inhibition, hits mostly inhibitors | recombinant Pol eta, fluorescent DNA replication assay | Q9Y253; also: % is scaled to controls: 0 for no effect and ±100 for the full control effect
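Fluorescent replication assay: 50 nM final substrate added after a 15 min room-temperature compound preincubation with 10 nM enzyme. Signal taken at 0 min and again at 10 min.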
Pol kappa inh-2: Pol kappa (human) inhibition, cherry-pick confirmation; AID 720501; purified Pol-kappa, fluorescent strand-displacement substrate; shares compounds with Pol eta inh-1; Potency, µM, hits mostly inhibitors; 920 tested, 76% active
Pol eta inh-2: confirmation of human DNA polymerase eta inhibitors; Pol eta primer extension, TAMRA/BHQ fluorescence, 10 min; AID 720502; shares compounds with Pol eta inh-1; 2,600 tested, 64% active; Potency, µM, usual class: inhibitors
The depositor's hits bear a star; [ ] = another dose, or the depositor's remark. Calls follow the shape of the dose curve; as a rule, active = well fitted curve in the direction sought with a large enough effect; inconclusive = small, poorly fitted or top-dose-only effect, or another doubt; inactive = no such curve, though single readings can be large; an effect the other way counts as inactive or inconclusive. Potency is read from the fitted curve at half-maximal effect.

Screening O=C(Nc1nc(-c2ccccn2)cs1)c1ccco1 returned GLS inh -1%, POLI inh 0%, Pol kappa inh-1 -21%, APEX1 inh -6%, Pol beta inh inconclusive and Pol eta inh-1 inconclusive.
CC(=O)OCC1=C(C(=O)O)N2C(=O)C(NC(=O)c3ccc(COc4ccc(Cl)cc4)o3)C2SC1 (stereo unspecified) was read as GLS inh 26%, POLI inh inconclusive, Pol kappa inh-1 inconclusive, APEX1 inh -3%, Pol beta inh inconclusive, Pol eta inh-1 50µM*, Pol kappa inh-2 30* and Pol eta inh-2 38*.
`Cc1cc2oc(C(=O)Nc3sc4c(c3C(=O)NCc3ccco3)CCC4)cc(=O)c2cc1C` gave GLS inh 1%, POLI inh inconclusive, Pol kappa inh-1 inconclusive, Pol beta inh inconclusive, Pol eta inh-1 50µM*, Pol kappa inh-2 inconclusive and Pol eta inh-2 inconclusive.
CN1CCN(c2nc(-c3ccc(N(C)C)cc3)nc3ccccc23)CC1 was read as Pol kappa inh-1 inconclusive and APEX1 inh 17%.
`COC(=O)[C@H](Cc1ccccc1)NC(=O)NCC1CCCO1` (stereo partly specified) gave GLS inh 4%, POLI inh 18%, Pol kappa inh-1 -2%, APEX1 inh 2%, Pol beta inh 17% and Pol eta inh-1 -4%.
Screening CC(=O)Nc1cc(-c2cccc(C)c2)cn2c(-c3ccc(S(C)(=O)=O)cc3)cnc12 returned GLS inh 2%.
Screening COc1cc(C=C2CN(C)C(=O)C2=O)ccc1O returned GLS inh 17% and Pol eta inh-1 -19%.
CCC(=O)c1ccc(OCC(=O)Nc2nc(-c3cccnc3)cs2)cc1 was read as GLS inh 31%, POLI inh 13µM*, Pol kappa inh-1 -31%, APEX1 inh -34%, Pol eta inh-1 13µM* and Pol eta inh-2 67*.
For Cc1c(C(=O)N2CCCC2)oc2ccc(Br)cc12 the results were GLS inh -2%, POLI inh inconclusive, Pol kappa inh-1 -41%, APEX1 inh 60%, Pol beta inh inconclusive, Pol eta inh-1 50µM* and Pol eta inh-2 inconclusive.
O=c1cc(-c2ccc(O)c(-c3c(O)cc(O)c4c(=O)cc(-c5ccc(O)cc5)oc34)c2)oc2cc(O)cc(O)c12 was read as GLS inh inconclusive, POLI inh 32µM*, Pol kappa inh-1 79µM*, APEX1 inh -5%, Pol beta inh -22%, Pol eta inh-1 18µM* and Pol eta inh-2 34*.
For COCc1cc(C)n(CC(=O)N/N=C/c2ccc(-c3ccc(Cl)c(C(=O)O)c3)o2)c(=O)c1C#N the results were GLS inh 4%, POLI inh 22µM*, Pol kappa inh-1 inconclusive, APEX1 inh -3%, Pol beta inh 20µM*, Pol eta inh-1 10µM* and Pol eta inh-2 43*.
For Clc1cccc(-n2ncc3c(NCCCN4CCOCC4)ncnc32)c1 the results were GLS inh -10%, POLI inh 18%, Pol kappa inh-1 -10%[60.1 µM], Pol beta inh -15% and Pol eta inh-1 -17%.
Screening O=C(O)c1cc(S(=O)(=O)O)cc(Nc2c3ccccc3nc3ccccc23)c1O returned GLS inh 18%, POLI inh inconclusive, Pol kappa inh-1 inconclusive, APEX1 inh -13%, Pol beta inh -7%, Pol eta inh-1 22µM*, Pol kappa inh-2 17* and Pol eta inh-2 30*.
For Cc1ccnc(NC(=O)COC(=O)c2ccc(F)cc2F)n1 the results were GLS inh -24%, POLI inh inconclusive, Pol kappa inh-1 -44%, APEX1 inh 0%, Pol beta inh 1%, Pol eta inh-1 45µM* and Pol eta inh-2 inconclusive.
CC[N+]1(C)CCC(=C2c3ccccc3CC(=O)c3sccc32)CC1 (stereo unspecified) was read as GLS inh -1%, POLI inh 1%, Pol kappa inh-1 -5%, APEX1 inh -2%, Pol beta inh -10% and Pol eta inh-1 -14%.
Screening COC(=O)c1c(C)cc(O)c(C=O)c1O returned GLS inh -4%, POLI inh 6%, Pol kappa inh-1 10% and Pol eta inh-1 -4%.
For COc1ccc(C(=O)N2CCN(Cc3cc(OC)ccc3OC)CC2)cc1 the results were GLS inh 2%, POLI inh 30%, Pol kappa inh-1 4%, APEX1 inh 11%, Pol beta inh 25% and Pol eta inh-1 inconclusive.
`C[C@H](CO)N1C[C@H](C)[C@@H](CN(C)C(=O)c2ccc3c(c2)OCO3)Oc2cc(/C=C/c3ccccc3)ccc2S1(=O)=O` gave GLS inh -1% and Pol eta inh-1 -10%.
